Records with an inconclusive call do not appear. Active and inactive are the calls of the source. Calls follow the shape of the dose curve; as a rule, active = well fitted cell-killing curve with a large enough effect; inconclusive = small, poorly fitted or top-dose-only effect, or effect the other way; inactive = no such curve, though single readings can be large or run the other way. *1 amine or outer side, *2 acyl side, *3 side chain or, on linkers, in order; H or OH if unused. Where a SMILES comes first, the peptide text is derived from it. Bridges are numbered along the chain shown (N, C = ends). Roman numbers before positions name the chains, in order. [ ]: non-standard residue; d: D form. Actinocin(9to1) = Cc1c2oc3c(C)ccc(C(=O)[*:1])c3nc-2c(C(=O)[*:2])c(N)c1=O; NMeV = CN[C@H](C(=O)O)C(C)C; Sar = CNCC(=O)O
What follows are compounds tested on CASKI (assay: Confirmatory qHTS for gynecologic anti-cancer compounds from libraries of approved drugs and bioactive compounds). Conditions: gynecologic cancer cell panel viability, ATPlite luminescence, 48 h; series mostly up to 57.6 µM.
How it was run: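 ATPlite luminescence read-out of cell viability; IC50 from 11-point 1:3 titrations, 57.5 uM to 0.977 nM, 48 h compound exposure at 37 C, 5% CO2. Cells seeded at 1,000/well 16 h before dosing.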
Also: nearly all actives have a fitted effect of over 55% in size.
Potency is read from the fitted curve at half-maximal effect.

Structure (SMILES)	Potency
Cc1cc(CN2CCN(c3c(Br)cnc4nc(-c5ccc(N6CCN(C)CC6)cc5)[nH]c34)CC2)no1	27.3 µM (active)
CCS(=O)(=O)N1CCN(c2ccc(Nc3ncc(C(N)=O)c(NC4CC4)n3)cc2)CC1	10.9 µM (active)
Nc1ccccc1NC(=O)c1ccc(CNc2nccc(-c3cccnc3)n2)cc1	8.63 µM (active)
FC(F)(F)c1ccc(/C=C/c2nc(COc3ccc(CCCCn4ccnn4)cc3)co2)cc1	0.137 µM (active)
CCC1C(=O)N(C)c2cnc(Nc3ccc(C(=O)NC4CCN(C)CC4)cc3OC)nc2N1C1CCCC1 (centres undefined)	6.85 µM (active)
COc1cc(Nc2ncc(F)c(Nc3ccc4c(n3)N(COP(=O)(O)O)C(=O)C(C)(C)O4)n2)cc(OC)c1OC	5.44 µM (active)
CNC(=O)CN1CCC(Oc2cc3c(Nc4cccc(Cl)c4F)ncnc3cc2OC)CC1	10.9 µM (active)
CCC1C(=O)N(C)c2cnc(Nc3ccc(C(=O)NC4CCC(N5CCN(CC6CC6)CC5)CC4)cc3OC)nc2N1C(C)C (centres undefined)	6.11 µM (active)
CN(C)C(CCOc1cccc2ccccc12)c1ccccc1 (centres undefined)	inactive
Cc1ccc(C(=O)Nc2ccc(Oc3cc4cnn(C)c4cc3-c3cn[nH]c3)c(F)c2)c(=O)n1-c1ccc(F)cc1	inactive
CCCCc1oc2ccccc2c1C(=O)c1cc(I)c(OCCN(CC)CC)c(I)c1	79.4 µM (active)
CNC(=O)c1ccccc1Sc1ccc2c(/C=C/c3ccccn3)n[nH]c2c1	13.7 µM (active)
O=C(/C=C/c1cccc(S(=O)(=O)Nc2ccccc2)c1)NO	4.73 µM (active)
Cn1cnc([N+](=O)[O-])c1Sc1ncnc2nc[nH]c12	6.85 µM (active)
CNCc1ccc(-c2[nH]c3cc(F)cc4c3c2CCNC4=O)cc1	inactive
Cc1ccccc1C(OCCN(C)C)c1ccccc1 (centres undefined)	inactive
CCN(CC)CCNC(=O)c1c(C)[nH]c(/C=C2\C(=O)Nc3ccc(F)cc32)c1C	56.2 µM (active)

Structure (SMILES)	Potency
CC[C@@]1(O)C(=O)OCc2c1cc1n(c2=O)Cc2cc3cc(O)ccc3nc2-1	0.243 µM (active)
COCCOc1nc(-c2ccc(Cl)c(Cl)c2)n(-c2ccc(NC(=O)CCl)cc2)n1	inactive
CN[C@@H](C)C(=O)N[C@H]1CN(C(=O)CC(C)C)CC[C@H]2CC[C@@H](C(=O)NC(c3ccccc3)c3ccccc3)N2C1=O	inactive
CN1CCN(CCOc2cc(OC3CCOCC3)c3c(Nc4c(Cl)ccc5c4OCO5)ncnc3c2)CC1	19.3 µM (active)
CCN[C@H]1C[C@H](C)S(=O)(=O)c2sc(S(N)(=O)=O)cc21	inactive
Cc1cc(Nc2cc(N3CCN(C)CC3)nc(/C=C/c3ccccc3)n2)n[nH]1	19.3 µM (active)
OCc1ccc(-c2ccc(-c3ccc(CO)s3)o2)s1	inactive
COc1ccc(-c2ccc3c(N4CCOCC4C)nc(N4CCOCC4C)nc3n2)cc1CO (centres undefined)	inactive
CNc1nc(Nc2ccc(C(=O)N3CCOCC3)cc2OC)ncc1Cl	inactive
CC(C)[C@@H](CS(=O)(=O)C(C)C)N1C(=O)[C@@](C)(CC(=O)O)C[C@H](c2cccc(Cl)c2)[C@H]1c1ccc(Cl)cc1	inactive
O=C1Cc2cc(CCN3CCN(c4nsc5ccccc45)CC3)c(Cl)cc2N1	inactive
Cc1c2oc3c(C)ccc(C(=O)N[C@@H]4C(=O)N[C@H](C(C)C)C(=O)N5CCC[C@H]5C(=O)N(C)CC(=O)N(C)[C@@H](C(C)C)C(=O)O[C@@H]4C)c3nc-2c(C(=O)N[C@@H]2C(=O)N[C@H](C(C)C)C(=O)N3CCC[C@H]3C(=O)N(C)CC(=O)N(C)[C@@H](C(C)C)C(=O)O[C@@H]2C)c(N)c1=O (I: T[dV]P[Sar][NMeV] / II: T[dV]P[Sar][NMeV]; ester I:1-I:C, II:1-II:C; linker I:N-II:N via Actinocin(9to1))	0.611 µM (active)
COc1cc(N2CCC(N)CC2)ccc1Nc1ncc(Cl)c(-c2c[nH]c3ccccc23)n1	24.3 µM (active)
O=C1c2c(O)ccc(O)c2C(=O)c2c(NCCNCCO)ccc(NCCNCCO)c21	7.69 µM (active)
CCCCN(CCCC)C(=O)CN1C[C@H](c2ccc3c(c2)OCO3)[C@@H](C(=O)O)[C@@H]1c1ccc(OC)cc1	inactive
O=c1[nH]c(=O)n([C@H]2C[C@H](O)[C@@H](CO)O2)cc1C(F)(F)F	9.68 µM (active)
NC(=O)Nc1cc(-c2cccc(F)c2)sc1C(=O)NC1CCCNC1 (centres undefined)	2.17 µM (active)

— PubChem BioAssay AID1345085 (National Center for Advancing Translational Sciences (NCATS), 2018)
